Assay results from the supplement of paper PMC11732987, “Enantioselective OTUD7B fragment discovery through chemoproteomics screening and high-throughput optimisation” (Communications Chemistry, 2025).

What was measured:
Assay in all cases: log2 ratio of Biotin-Ahx-Ub-VS probe labelling (fragment/DMSO); higher = less target engagement (more negative = stronger competition), active = hit call of the paper (q ≤ 0.05, log2 ratio ≤ -1)
Conditions in all cases: compound concentration: 200 uM; treatment time: 3 h
USP34 = USP34 (UniProt Q70CQ2)
Procedure, shortened: (§1)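 HEK293T lysate in Tris/CHAPS/IGEPAL buffer with protease inhibitors (495 µg per sample) was given fragment at 200 µM or vehicle for 3 h, in triplicate. It then received Biotin-Ahx-Ub-VS at 0.5 µM final for 1 h. Labelled DUBs were NeutrAvidin-enriched, digested with LysC and trypsin, and run by diaPASEF LC-MS/MS. Values are average log2 fragment/vehicle ratios by unpaired t-test on global-median-normalised Spectronaut quantities of proteins with ≥2 unique peptides.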

USP36 = molecular target: T1, USP36 (UniProt Q9P275)
T1 sequence (whole entry): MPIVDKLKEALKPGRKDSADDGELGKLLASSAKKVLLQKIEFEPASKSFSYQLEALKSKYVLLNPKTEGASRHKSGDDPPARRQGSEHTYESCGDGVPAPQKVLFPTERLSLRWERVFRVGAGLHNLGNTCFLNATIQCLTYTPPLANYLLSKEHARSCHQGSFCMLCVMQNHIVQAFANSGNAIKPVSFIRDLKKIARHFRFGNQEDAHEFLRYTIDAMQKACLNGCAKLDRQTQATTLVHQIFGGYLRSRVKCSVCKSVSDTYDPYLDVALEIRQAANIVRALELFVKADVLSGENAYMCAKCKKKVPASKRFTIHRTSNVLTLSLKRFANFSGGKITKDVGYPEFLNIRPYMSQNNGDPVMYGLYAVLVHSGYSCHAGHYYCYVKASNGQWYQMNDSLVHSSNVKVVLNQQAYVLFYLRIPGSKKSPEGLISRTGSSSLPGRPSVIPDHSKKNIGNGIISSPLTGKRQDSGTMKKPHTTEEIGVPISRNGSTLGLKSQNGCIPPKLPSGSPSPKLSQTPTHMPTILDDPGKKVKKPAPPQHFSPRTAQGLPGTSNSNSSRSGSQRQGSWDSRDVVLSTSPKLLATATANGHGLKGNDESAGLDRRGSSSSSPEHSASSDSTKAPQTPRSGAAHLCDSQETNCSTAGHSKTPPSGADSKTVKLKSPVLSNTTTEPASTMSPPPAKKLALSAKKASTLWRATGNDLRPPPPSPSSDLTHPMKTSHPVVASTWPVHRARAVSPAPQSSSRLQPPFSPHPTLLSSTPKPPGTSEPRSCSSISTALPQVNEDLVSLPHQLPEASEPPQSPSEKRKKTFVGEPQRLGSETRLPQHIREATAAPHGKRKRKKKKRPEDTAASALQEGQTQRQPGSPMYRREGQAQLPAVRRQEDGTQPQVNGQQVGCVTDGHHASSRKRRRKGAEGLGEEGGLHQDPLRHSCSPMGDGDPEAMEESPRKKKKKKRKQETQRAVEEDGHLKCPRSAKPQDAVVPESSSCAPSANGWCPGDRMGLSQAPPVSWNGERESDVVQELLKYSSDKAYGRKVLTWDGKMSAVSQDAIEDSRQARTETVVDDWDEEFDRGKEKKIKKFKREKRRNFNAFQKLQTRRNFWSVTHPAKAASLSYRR
Procedure, shortened: as §1

USP38 = molecular target: T2, USP38 (UniProt Q8NB14)
T2 sequence (whole entry): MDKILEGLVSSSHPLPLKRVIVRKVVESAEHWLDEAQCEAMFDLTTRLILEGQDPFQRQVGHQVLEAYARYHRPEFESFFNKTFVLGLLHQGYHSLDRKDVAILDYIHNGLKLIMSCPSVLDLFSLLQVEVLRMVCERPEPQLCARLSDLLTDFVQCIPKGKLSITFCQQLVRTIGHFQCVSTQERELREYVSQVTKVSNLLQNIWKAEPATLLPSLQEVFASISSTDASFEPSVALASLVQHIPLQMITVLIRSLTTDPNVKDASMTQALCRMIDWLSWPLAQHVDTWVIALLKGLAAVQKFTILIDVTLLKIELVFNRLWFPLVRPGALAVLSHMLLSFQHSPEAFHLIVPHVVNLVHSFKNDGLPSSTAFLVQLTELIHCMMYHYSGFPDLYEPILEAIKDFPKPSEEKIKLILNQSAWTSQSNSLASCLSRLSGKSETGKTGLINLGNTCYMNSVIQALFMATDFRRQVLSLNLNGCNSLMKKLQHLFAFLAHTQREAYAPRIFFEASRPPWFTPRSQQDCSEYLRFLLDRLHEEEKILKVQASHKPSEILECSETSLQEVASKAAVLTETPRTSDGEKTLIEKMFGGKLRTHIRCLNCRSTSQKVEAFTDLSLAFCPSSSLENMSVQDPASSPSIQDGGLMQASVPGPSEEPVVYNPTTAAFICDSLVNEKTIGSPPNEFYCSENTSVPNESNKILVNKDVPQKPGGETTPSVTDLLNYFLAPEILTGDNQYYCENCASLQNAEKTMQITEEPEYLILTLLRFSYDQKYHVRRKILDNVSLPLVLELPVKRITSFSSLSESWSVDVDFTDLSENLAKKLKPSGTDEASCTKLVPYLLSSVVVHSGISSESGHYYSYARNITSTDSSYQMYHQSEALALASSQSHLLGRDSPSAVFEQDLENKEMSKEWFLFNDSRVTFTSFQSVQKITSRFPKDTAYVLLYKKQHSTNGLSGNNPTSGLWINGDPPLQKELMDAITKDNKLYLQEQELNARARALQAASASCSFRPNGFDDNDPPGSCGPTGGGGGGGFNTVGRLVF
Procedure, shortened: as §1

USP39 = molecular target: T3, USP39 (UniProt Q53GS9)
T3 sequence (whole entry): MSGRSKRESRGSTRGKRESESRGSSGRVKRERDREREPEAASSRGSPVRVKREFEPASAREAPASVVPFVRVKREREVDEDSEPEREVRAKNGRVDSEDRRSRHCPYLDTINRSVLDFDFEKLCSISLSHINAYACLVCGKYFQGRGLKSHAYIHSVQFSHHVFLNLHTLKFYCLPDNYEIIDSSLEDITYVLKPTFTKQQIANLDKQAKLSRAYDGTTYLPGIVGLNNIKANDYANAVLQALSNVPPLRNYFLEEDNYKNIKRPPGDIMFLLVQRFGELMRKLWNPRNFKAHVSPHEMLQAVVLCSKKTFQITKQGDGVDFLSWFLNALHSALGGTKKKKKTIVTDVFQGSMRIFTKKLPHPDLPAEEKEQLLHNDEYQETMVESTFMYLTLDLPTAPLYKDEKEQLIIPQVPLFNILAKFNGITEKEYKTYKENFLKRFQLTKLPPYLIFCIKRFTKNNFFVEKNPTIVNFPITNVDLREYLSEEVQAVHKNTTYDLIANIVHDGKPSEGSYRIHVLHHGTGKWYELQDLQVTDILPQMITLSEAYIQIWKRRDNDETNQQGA
Procedure, shortened: as §1

USP4 = molecular target: T4, USP4 (UniProt Q13107)
T4 sequence (whole entry): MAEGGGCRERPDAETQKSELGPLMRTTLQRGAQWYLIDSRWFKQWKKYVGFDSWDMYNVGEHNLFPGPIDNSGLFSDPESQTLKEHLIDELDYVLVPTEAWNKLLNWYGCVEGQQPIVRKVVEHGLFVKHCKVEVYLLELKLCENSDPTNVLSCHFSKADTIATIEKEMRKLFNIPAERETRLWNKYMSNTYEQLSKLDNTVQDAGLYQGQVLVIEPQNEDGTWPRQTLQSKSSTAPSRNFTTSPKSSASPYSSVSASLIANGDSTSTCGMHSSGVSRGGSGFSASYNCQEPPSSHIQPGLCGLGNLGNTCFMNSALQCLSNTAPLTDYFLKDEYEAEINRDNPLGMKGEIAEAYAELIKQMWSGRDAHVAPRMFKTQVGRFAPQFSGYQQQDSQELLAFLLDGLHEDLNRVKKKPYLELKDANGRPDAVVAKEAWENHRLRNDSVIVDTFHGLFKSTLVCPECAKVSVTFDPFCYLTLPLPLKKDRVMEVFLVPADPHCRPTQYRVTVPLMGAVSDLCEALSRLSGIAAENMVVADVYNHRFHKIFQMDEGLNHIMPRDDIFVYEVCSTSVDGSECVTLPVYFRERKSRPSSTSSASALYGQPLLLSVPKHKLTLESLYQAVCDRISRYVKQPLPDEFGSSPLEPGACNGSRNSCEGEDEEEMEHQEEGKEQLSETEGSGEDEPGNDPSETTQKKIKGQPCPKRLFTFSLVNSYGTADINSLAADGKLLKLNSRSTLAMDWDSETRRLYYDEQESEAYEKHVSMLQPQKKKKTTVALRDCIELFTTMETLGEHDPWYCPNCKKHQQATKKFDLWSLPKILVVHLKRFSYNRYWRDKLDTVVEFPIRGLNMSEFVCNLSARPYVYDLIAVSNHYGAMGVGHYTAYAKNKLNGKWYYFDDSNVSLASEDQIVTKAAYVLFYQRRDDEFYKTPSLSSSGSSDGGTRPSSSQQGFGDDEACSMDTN
Procedure, shortened: as §1

Measured: log2 ratio of Biotin-Ahx-Ub-VS probe labelling

USP34, sequence (Q70CQ2 whole entry, the tested form may be a part): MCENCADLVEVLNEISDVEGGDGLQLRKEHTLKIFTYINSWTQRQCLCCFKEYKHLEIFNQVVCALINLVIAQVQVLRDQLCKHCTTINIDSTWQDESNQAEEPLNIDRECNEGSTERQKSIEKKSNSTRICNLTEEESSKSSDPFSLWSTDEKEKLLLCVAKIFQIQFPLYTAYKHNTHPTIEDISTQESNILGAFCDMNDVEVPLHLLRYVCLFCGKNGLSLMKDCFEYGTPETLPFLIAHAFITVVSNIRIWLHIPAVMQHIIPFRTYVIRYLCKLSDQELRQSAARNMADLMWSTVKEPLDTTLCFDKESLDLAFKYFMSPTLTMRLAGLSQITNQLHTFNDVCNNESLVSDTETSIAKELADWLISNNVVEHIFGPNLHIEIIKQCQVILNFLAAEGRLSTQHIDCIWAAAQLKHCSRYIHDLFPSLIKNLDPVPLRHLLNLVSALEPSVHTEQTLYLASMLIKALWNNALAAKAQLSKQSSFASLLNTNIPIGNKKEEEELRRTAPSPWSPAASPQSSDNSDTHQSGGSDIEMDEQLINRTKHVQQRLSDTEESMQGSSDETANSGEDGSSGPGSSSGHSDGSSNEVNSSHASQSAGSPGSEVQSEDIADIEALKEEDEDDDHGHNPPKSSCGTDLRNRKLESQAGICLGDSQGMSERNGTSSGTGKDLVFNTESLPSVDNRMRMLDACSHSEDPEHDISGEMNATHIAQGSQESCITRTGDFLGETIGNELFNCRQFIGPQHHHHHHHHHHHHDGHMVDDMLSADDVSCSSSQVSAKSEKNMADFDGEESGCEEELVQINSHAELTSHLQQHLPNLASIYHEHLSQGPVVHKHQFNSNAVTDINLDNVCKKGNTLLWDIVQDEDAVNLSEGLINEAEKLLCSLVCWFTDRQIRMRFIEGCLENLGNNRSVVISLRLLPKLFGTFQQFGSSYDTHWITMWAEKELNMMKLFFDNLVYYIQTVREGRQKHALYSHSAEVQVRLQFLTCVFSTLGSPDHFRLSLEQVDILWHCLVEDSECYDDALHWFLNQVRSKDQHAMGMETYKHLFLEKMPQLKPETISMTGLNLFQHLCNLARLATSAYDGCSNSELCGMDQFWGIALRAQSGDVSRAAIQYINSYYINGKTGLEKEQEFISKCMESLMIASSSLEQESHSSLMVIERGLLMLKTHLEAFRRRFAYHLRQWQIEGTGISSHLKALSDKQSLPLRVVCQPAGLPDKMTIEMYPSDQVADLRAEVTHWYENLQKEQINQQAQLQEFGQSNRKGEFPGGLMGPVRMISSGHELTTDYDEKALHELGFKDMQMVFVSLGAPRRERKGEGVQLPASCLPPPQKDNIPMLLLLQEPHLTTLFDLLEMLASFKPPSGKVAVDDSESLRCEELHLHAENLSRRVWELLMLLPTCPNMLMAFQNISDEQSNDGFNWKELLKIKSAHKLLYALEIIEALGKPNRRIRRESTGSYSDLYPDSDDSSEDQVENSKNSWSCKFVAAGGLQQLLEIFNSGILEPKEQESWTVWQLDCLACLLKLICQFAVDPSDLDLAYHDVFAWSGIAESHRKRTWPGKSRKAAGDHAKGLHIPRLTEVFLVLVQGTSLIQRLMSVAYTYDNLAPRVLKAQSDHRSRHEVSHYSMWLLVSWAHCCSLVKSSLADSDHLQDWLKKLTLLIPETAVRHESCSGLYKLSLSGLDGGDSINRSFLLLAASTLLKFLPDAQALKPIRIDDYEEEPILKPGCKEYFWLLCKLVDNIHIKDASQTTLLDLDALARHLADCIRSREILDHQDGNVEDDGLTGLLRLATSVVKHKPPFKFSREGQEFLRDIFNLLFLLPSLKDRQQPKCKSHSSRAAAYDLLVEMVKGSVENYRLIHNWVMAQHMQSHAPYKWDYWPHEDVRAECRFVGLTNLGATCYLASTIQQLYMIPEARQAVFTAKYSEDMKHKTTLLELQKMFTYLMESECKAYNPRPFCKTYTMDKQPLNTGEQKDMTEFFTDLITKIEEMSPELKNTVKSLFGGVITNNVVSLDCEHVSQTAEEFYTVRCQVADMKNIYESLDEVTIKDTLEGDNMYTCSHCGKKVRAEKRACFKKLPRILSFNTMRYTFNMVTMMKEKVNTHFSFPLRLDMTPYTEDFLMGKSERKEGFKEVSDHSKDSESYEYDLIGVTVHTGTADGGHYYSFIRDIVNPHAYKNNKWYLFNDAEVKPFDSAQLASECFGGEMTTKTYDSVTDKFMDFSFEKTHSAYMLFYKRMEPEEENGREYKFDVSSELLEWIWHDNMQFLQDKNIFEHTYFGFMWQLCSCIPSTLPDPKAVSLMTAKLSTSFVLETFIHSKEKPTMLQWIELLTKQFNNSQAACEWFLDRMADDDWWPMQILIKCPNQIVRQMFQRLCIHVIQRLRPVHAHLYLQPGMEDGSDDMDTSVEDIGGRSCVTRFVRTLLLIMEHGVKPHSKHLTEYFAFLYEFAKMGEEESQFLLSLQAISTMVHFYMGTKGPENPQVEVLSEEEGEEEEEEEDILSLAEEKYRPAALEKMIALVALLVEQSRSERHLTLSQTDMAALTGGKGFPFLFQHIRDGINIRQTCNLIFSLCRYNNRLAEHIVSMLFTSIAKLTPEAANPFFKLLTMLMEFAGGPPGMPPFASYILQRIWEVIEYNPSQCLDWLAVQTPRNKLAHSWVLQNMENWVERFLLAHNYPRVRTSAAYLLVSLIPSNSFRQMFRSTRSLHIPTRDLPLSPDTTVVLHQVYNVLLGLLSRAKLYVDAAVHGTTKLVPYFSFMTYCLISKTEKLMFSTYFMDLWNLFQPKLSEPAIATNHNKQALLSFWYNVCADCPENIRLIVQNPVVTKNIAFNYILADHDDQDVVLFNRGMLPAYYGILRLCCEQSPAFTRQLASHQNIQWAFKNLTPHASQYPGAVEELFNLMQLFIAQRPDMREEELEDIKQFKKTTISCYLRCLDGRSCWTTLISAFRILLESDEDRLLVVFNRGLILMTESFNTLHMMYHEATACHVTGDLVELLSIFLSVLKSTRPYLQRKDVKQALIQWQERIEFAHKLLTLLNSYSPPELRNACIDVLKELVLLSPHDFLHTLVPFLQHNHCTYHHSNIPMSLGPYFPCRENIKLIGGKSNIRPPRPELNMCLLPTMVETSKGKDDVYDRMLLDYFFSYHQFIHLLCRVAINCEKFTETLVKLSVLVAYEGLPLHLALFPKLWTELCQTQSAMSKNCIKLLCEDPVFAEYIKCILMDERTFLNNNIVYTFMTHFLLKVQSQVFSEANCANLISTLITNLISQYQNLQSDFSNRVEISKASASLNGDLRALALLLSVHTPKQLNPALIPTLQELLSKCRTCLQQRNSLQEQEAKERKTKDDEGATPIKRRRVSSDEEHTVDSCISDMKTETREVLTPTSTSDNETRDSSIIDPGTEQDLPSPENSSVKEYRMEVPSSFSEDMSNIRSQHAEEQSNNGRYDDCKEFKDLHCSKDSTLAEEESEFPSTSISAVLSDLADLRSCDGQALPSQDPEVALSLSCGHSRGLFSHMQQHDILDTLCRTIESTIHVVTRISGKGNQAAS

Cn1cc(CN(Cc2ccc(Cl)cc2)C(=O)CCl)cn1
inactive: USP34 -0.228 | USP36 0.253 | USP38 -0.245 | USP39 -0.193 | USP4 -0.316
